This passage reports Kd results from PMC5540273 (PLoS ONE, 2017).

As usually defined, the Kd is the equilibrium constant for the complex coming apart. Low readings indicate tighter binding, high ones weaker binding.
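Also: kd values determined as follow-up on hits from a single-replicate KINOMEscan panel screen.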

One experiment has as its system T1, CDC2L5.
T1 construct: gene CDK13
As for `CCn1c(-c2ccccc2)nc2cnccc21` [SB-733416], the Kd is above 10000 nM.

Turning to `COc1ccc(CSc2nnc(-c3ccc4c(c3)CCO4)o2)cc1`, the Kd was above 10000 nM.

For `CCn1c(-c2c(N)noc2C)nc2cnccc21` [SB-737856], the Kd is above 10000 nM.

In the next experiment the test system is T2, CDK11.
T2 construct: gene CDK19
In turn, `CC(=O)c1cccc(NC(=O)NC2CCN(c3ccnc(Nc4ccc(F)cc4)n3)C2)c1` (centres unmarked) [GSK1379710] returned a Kd of 2000 nM.

Regarding `Cc1cnc(N)c(/C=C/c2cncc(C(=O)NCCc3ccc(Cl)cc3Cl)c2)c1.Cl` [GSK190937], the Kd is 410 nM.

`O=c1cc(N2CCOCC2)nc2n(Cc3cccc(Cl)c3Cl)c3ccccc3n12` [GSK2299009] came in with an equilibrium dissociation constant (Kd) above 10000 nM.

The compound `Nc1ncnc2occ(-c3ccc4c(c3)CCN4C(=O)Cc3cc(F)ccc3F)c12` [GSK2645446] had a Kd of 1100 nM.

In a further experiment the test system is CDK4-cyclinD1.
`CC(C)c1ccc(O)cc1Nc1ccnc2ccc(C(F)(F)F)cc12` [GW482059] displayed a dissociation constant (Kd) above 10000 nM.

`CC(=O)c1c(C)c2cnc(Nc3ccc(N4CCNCC4)cn3)nc2n(C2CCCC2)c1=O` showed a dissociation constant Kd of 1.3 nM.

`CC(=O)c1c(C)c2cnc(Nc3ccn(C)n3)nc2n(C2CCCC2)c1=O` came in with a Kd of 23 nM.

The test system of a further experiment is CDK4-cyclinD3.
Turning to `CC(=O)c1c(C)c2cnc(Nc3ccc(N4CCNCC4)cn3)nc2n(C2CCCC2)c1=O`, the Kd amounted to 0.62 nM.

Regarding `CC(=O)c1c(C)c2cnc(Nc3ccn(C)n3)nc2n(C2CCCC2)c1=O`, binding was put at a Kd of 9.9 nM.

`CCc1ccc(-c2ccc3c(c2)-c2n[nH]cc2S(=O)(=O)N3C)cc1` came in with a dissociation constant (Kd) above 10000 nM.

In another experiment the test system is CDK4.
With `O=C1NC(=O)C(c2ccc(Cl)cc2)=C1Nc1cccc(Cl)c1` [SB-317651], the equilibrium dissociation constant (Kd) was above 10000 nM.

As to `CNc1nc(-c2ccc3c(N)n[nH]c3c2)cc(N2C[C@@H](C(=O)NC3CCCCC3)OC[C@H]2C)n1` [GSK2375584], the dissociation constant (Kd) is above 10000 nM.

`O=C(Nc1n[nH]c2cc(-c3ccsc3)ccc12)C1CC1` [SB-732932] displayed a dissociation constant (Kd) above 10000 nM.

In the case of `COc1nccc(-c2c(-c3ccc(F)cc3)ncn2CCCN2CCOCC2)n1` [SB-282852], the Kd is above 10000 nM.
